# Sampled rows, rich in hits. Any-hit rate of the full collection: about 0.43%.
# Menin-MLL FL inh – menin-MLL binding inhibition, fluorescein peptide | Fluorescence polarization, fluorescein-MLL peptide displacement from menin | FP activity change, % at 61.4 µM | 290,000 tested, under 10 active | AID 1766; active = well fitted curve in the direction sought with a large enough effect in the polarisation, not every such curve was filed as active; inconclusive = small, poorly fitted or top-dose-only effect, or effect the other way, or a change in a side signal; inactive = no such curve, though single readings can be large or run the other way; the % refers to the polarisation; also: % of control where 0% means no effect
# Menin MLL FP TR – inhibitors of human menin-MLL interaction, mutant MLL peptide; Menin + Texas Red MLL mutant peptide, fluorescence polarization; O00255; Potency, µM (top dose mostly 61.6 µM), for inactives: top-dose FP activity change, negative = inhibition, hits mostly inhibitors; AID 1768; 270,000 tested, 0.23% active; active = well fitted inhibition curve with a large enough effect in the polarisation, with a control signal flat, not every such curve was filed as active; inconclusive = small, poorly fitted or top-dose-only effect, or effect the other way, or a change in a side signal; inactive = no such curve, though single readings can be large or run the other way; the % refers to the polarisation; also: potency is read from the fitted curve at half-maximal effect; % of control where 0% means no effect
# MLL CXXC-DNA inh – blocks binding of human MLL CXXC domain to DNA; AID 2662; MLL-CXXC / FITC-HOXA9 DNA fluorescence polarization; Potency, µM (series often up to 115 µM), without a hit: top-dose activity change, negative = inhibition, actives largely listed as inhibitors; 290,000 tested, 0.037% active; active = well fitted inhibition curve with a large enough effect in the polarisation, with a control signal flat, not every such curve was filed as active; inconclusive = small, poorly fitted or top-dose-only effect, or effect the other way, or a change in a side signal; inactive = no such curve, though single readings can be large or run the other way; the % refers to the polarisation; also: potency is read from the fitted curve at half-maximal effect
#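 Purified MLL-CXXC (added from a 7 uM solution) was preincubated 5 min at ambient with pinned compounds in 50 mM Tris-HCl pH 7.5, 50 mM NaCl, 1 mM DTT, 0.05% BSA. Fluorescein-labeled HOX-A9 DNA (50 nM solution) followed, 30 min, then polarization read.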
# Tb PFK block – blocks T. brucei phosphofructokinase; Potency, µM (highest dose often 57.5 µM), inactives show top-dose activity, negative = inhibition, usual class: inhibitors; O15648; AID 485367; T. brucei PFK, ADP-Glo luminescence; 330,000 tested, 0.17% active; active = well fitted inhibition curve with a large enough effect; inconclusive = small, poorly fitted or top-dose-only effect, or effect the other way;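 also: potency is read from the fitted curve at half-maximal effect; 0% = uninhibited 1x PFK enzyme wells and -100% = no-enzyme wells; nearly all actives have a fitted effect of over 60% in size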
#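 PFK 1.25 nM, F6P 0.5 mM, ATP 0.1 mM, 0.1 M TEA pH 8.0, 5 mM MgCl2, 0.01% Tween20, 0.1% BSA; 45 min RT. ADP-Glo readout. qHTS titration up to 57 uM; curves fitted, compounds curve-classed.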
# GoLoco inh red – RGS12 GoLoco-Gai1 interaction inhibition | 230,000 tested, 0.44% active | P63096 | Potency, µM (top dose mostly 61.6 µM), inactives show top-dose activity, negative = inhibition, usual class: inhibitors | Gai1:RGS12 GoLoco peptide FP, rhodamine, 10 min | AID 880; active = well fitted inhibition curve with a large enough effect, not every such curve was filed as active; inactive = no such curve, though single readings can be large or run the other way; also: potency is read from the fitted curve at half-maximal effect; % is scaled to controls: 0 for no effect and ±100 for the full control effect; nearly all actives have a fitted effect of over 30% in size
# Target sequence (P63096 whole entry, looked up): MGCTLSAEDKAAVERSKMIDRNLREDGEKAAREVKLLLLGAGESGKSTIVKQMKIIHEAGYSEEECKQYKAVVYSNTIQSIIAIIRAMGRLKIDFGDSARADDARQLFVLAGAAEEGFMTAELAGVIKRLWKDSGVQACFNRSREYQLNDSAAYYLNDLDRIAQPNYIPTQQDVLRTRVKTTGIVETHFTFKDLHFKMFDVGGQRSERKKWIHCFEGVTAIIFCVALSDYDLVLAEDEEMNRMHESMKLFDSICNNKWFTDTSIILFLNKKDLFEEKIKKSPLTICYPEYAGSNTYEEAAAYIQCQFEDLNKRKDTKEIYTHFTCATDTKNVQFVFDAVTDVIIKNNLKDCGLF
# The depositor's hits bear a star; ? = inconclusive; . = not tested or not shown; ! = a repeat was not active; [ ] = another dose, or the depositor's remark.
SMILES,Menin-MLL FL inh,Menin MLL FP TR,MLL CXXC-DNA inh,Tb PFK block,GoLoco inh red
OC[C@@H]1O[C@H](O)[C@H](O)[C@@H](O)[C@@H]1O,1.1,-7.7%,.,.,.
COc1cc2c(cc1CC=C(C)C)C(=O)C[C@@H](c1ccc(O)cc1)O2,20.9,74.1%,.,.,.
CC[C@@H](C)[C@H](CNC)NC[C@@H](Cc1cccc2ccccc12)NCCc1cccc(C(F)(F)F)c1,1.2,31.6µM*,126.8%,5.3%,.
C(C#CCCCCCCCCC[n+]1ccccc1)#CCCCCCCCCC[n+]1ccccc1,-7.2,31.6µM*,15.2%,10.4%,.
CCC(=O)O[C@H]1C(O[C@@H]2C(C)[C@H](O[C@H]3C[C@@](C)(OC)C(O)C(C)O3)C(C)C(=O)OC(CC)[C@@](C)(O)C(O)[C@H](C)C(=O)C(C)C[C@]2(C)O)OC(C)CC1N(C)C (some centres not stated),?,42.3%,.,.,-0.8%
COC(=O)N1C2=C(c3ccccc3[C@@H]1CC(=O)Nc1ccc(Br)cc1)[C@@H]1C(=O)N(c3ccccc3)C(=O)[C@@H]1[C@H](C)C2,10.1[11.7 µM],-11.3%[11.7 µM],.,.,6.3%[14.2 µM]
COCCCNC(=O)c1ccccc1Oc1ccccc1,1.7,-17.4%,2.4%,0.5%,8.6%
C=CCn1c(=O)n(C2OC(CO)C(O)C2O)c2nc(N)[nH]c(=O)c21 (configuration not stated),-5.8,?,9.0%,.,.
Cc1cc(C)c2c(=O)n(CC(=O)NCCCN3CCN(c4ccccc4F)CC3)sc2n1,5.3,21.7%,20.8%,12µM*,20µM*
CCOc1ccc(OCC(=O)Nc2nccs2)cc1,4.7,1.2%,18.4%,26.9µM*,11.0%
O=c1c2nc(Br)n([C@@H]3O[C@@H]4CO[P@@](O)(=S)O[C@H]4[C@H]3O)c2nc2[nH]c(-c3ccccc3)cn12,1.8,-14.9%,.,.,.
CCC(=O)OCCNc1cc(SCCC(=O)OC)c2nonc2c1[N+](=O)[O-],-2.8,3.9%,1.4%,-5.9%,-10.6%
Cc1ccc(CNc2ccc(O)cc2)cc1,3.8,17.8µM*,.,-2.1%,17.8µM*
Nc1nonc1-c1nc2ccccc2n1CC(=O)N/N=C\c1ccc(-c2ccc(Cl)cc2)o1,11.0,10µM*,49.2%,2.2%,22.2%
CC(=O)OCCNc1cc(N2CCN(C)CC2)c2noc3c2c1C(=O)c1ccccc1-3,?,?,?,-1.6%,217.9%
CCCCCCCCOc1ccc(C2OC34CCCCC3C(C#N)(C#N)C2(C#N)C(=N)O4)cc1 (configuration not stated),?,?,?,-5.4%,28.2µM*
COC[C@H]1OC(=O)c2coc3c2[C@@]1(C)C1=C(C3=O)C2CCC(=O)[C@@]2(C)C[C@H]1OC(C)=O (some centres not stated),?,?,?,.,-6.6%
Cc1cc2nc3c(=O)[nH]c(=O)nc-3n(CC(O)C(O)C(O)COP(=O)(O)O)c2cc1C (configuration not stated),?,2.8%,?,.,15.8µM*
C[N+]1(C)CCN(c2ccccc2)CC1,-11.7,?,2.6%,-0.2%,28.2µM*!
COc1ccc(C2=Nn3c(nnc3-c3cccc(OC)c3OC)SC2)c(OC)c1,1.1,?,.,.,.
O=C(O)C(O)(c1ccc(-c2ccccc2)cc1)c1ccc(-c2ccccc2)cc1,.,.,.,.,3.6%[14.2 µM]
N#CC1=C(N)Oc2ccc3ccc(O)cc3c2C1c1ccsc1 (configuration not stated),8.5,35.4%,3.7%,0.5%,12.6µM*
COc1cc(NS(=O)(=O)c2ccc([N+](=O)[O-])cc2)c2ncccc2c1,-1.9,?,.,.,.
Cc1cccc(-n2c(O)c(C=Nc3cccc(O)c3)c3ccccc3c2=O)n1,0.3,.,3.7%,8.8%,4.6%
CC1=CC(C)C2COC(c3ccc[n+](C)c3)C1C2C (configuration not stated),3.9,5.6%,2.1%,-0.1%,28.2µM*
SMILES,Menin-MLL FL inh,Menin MLL FP TR,MLL CXXC-DNA inh,Tb PFK block,GoLoco inh red
CCOC(=O)C(C(=O)OCC)C(C(=O)OCC)N1CCOCC1 (configuration not stated),-2.9,-5.9%,23.6%,-4.1%,14.1µM*
CC[C@H](C)[C@H](NC(=O)[C@@H](NC(=O)[C@@H](NC(=O)[C@H](CCC(=O)O)NC(=O)[C@H](CCC(=O)O)NC(=O)[C@H](CCC(=O)O)NC(=O)[C@H](C)NC(=O)[C@@H](N)CC(C)C)C(C)C)C(C)C)C(=O)N[C@@H](CCCNC(=N)N)C(=O)N[C@@H](CO)C(=O)N[C@@H](C)C(=O)N[C@@H](CC(N)=O)C(=O)N[C@@H](Cc1ccccc1)C(=O)N[C@H](C(=O)N[C@@H](CC(=O)O)C(=O)N[C@@H](CC(N)=O)C(=O)O)[C@@H](C)O,-0.8,14.2%,.,.,.
COC1CC(O[C@H]2/C(C)=C/CC3CC(C[C@]4(CCC(C)C(C5CCCCC5)O4)O3)OC(=O)[C@H]3C=C(C)/C(=N/O)C4OC/C(=C\C=C\[C@@H]2C)[C@@]43O)OC(C)C1O (some centres not stated),-2.1,22.4µM*,9.2%,.,-6.3%
O=C(O)c1cc2cc(Cc3cccnc3)ccc2o1,?,3.7%,-1.9%,.,28.2µM*!
O=C(N/N=C/c1ccncc1)c1ccccn1,-14.0,100µM*,-9.1%,23.6%,.
Cc1ccc2nc(NC(=O)c3cccc(-c4cc5ccccc5oc4=O)c3)sc2c1,0.3,22.4µM*,13.1%,0.0%[0.46 µM],5.1%
CCCNc1c(F)c(F)c2c(C)c3ccccc3nc2c1F,?,?,?,13.4%,28.2µM*
CC[C@H](C)[C@H](NC(=O)CNC(=O)[C@H](CCCNC(=N)N)NC(=O)CNC(=O)[C@@H](NC(=O)[C@H](Cc1ccc(O)cc1)NC(=O)[C@H](Cc1c[nH]c2ccccc12)NC(=O)[C@H](C)NC(=O)[C@@H]1CCCN1C(=O)[C@H](CC(N)=O)NC(=O)[C@@H](NC(=O)[C@H](CC(=O)O)NC(=O)[C@@H]1CCCN1C(=O)[C@@H](N)[C@@H](C)O)[C@@H](C)CC)[C@@H](C)O)C(=O)N[C@@H](CCCNC(=N)N)C(=O)N1CCC[C@H]1C(=O)N[C@H](C(=O)NCC(=O)N[C@@H](CCCNC(=N)N)C(=O)N[C@@H](Cc1ccccc1)C(N)=O)C(C)C,-2.5,-12.3%,.,.,.
COc1ccc([C@]23Cc4cc(OC)c(OC)cc4C(O2)c2c(cc(C)oc2=O)O3)cc1,12.0[11.7 µM],?,-8.1%[23 µM],0.6%[11.5 µM],.
N#Cc1cccc(-c2nc3cnc(Nc4ccccc4)nc3n(C[C@H]3CCCO3)c2=O)c1,?,28.2µM*,.,.,45.0%
c1ccc2c[n+](CCCC[n+]3ccc4ccccc4c3)ccc2c1,.,.,.,.,2.0%[14.2 µM]
COc1ccc2c(c1)C(=O)[C@@H](OC(=O)N[C@H]1CCCc3ccccc31)[C@H](c1ccc(OC)c(Br)c1)O2,0.5,10.0%,.,.,8.2%
Cc1ccc(C(=O)NN2C(=O)/C(=C/c3cn(C)c4ccccc34)SC2=S)cc1,.,?,?,-1.4%,22.4µM*
O=C(O)c1ccccc1-c1ccc(C=C2C(=O)N(c3ccccc3)C(=S)N(c3ccccc3)C2=O)o1,?,57.7%,?,0.3%,.
CC1=c2c(oc3cc(O)c(Nc4c(C)cc(O)cc4O)c(C)c23)=CC(=O)C1=Nc1c(C)cc(O)cc1O,.,.,.,.,3.16µM*
O=C1CC(=O)N(Cc2cccs2)C(=O)N1,?,-10.2%,-4.2%,-1.1%,4.5%
CC[N+](C)(CC)CCCCOc1ccc2c(c1)C(=O)c1cc(OCCCC[N+](C)(CC)CC)ccc1-2,-2.9,.,?,0.2%,11.2µM*
COc1ccc(/C=C/C(=O)OCCC(C)C)cc1,-4.9,-8.2%,-1.0%,.,6.9%
O=C1CC(=O)N(Cc2ccco2)C(=O)N1,?,3.4%,10.2%,23.9µM*,22.5%
Cc1ccc(S(=O)(=O)NCCn2c(C)cc3ccccc32)cc1,-23.8,28.2µM*,-6.1%,0.4%,-2.8%
O=C1C2C3c4ccccc4C(c4ccccc43)[C@@H]2C(=O)N1c1nc(-c2ccccc2)cs1 (some centres not stated),0.5,?,-4.9%,0.5%,5.9%
N#CC1(C#N)C(c2ccccc2)OC23CCCCC2C1(C#N)C(=N)O3 (configuration not stated),?,-10.2%,?,0.3%,-126.2%
CC(C)(C)NCC(O)COc1ccc(NC(=O)NC2CCCCC2)cc1 (configuration not stated),0.0,-4.1%,3.0%,.,.
O=C(Nc1nc2ccc([N+](=O)[O-])cc2s1)c1ccco1,1.7,-7.4%,5.5%,-1.3%,10.0%

# From PubChem
